{"source": "PubChem BioAssay AID485364", "about": "(National Center for Advancing Translational Sciences (NCATS), 2010)", "note": "The campaign covered roughly 360,000 compounds. About 11,000 (3.1%) were called active. Another 4% or so got no clear call; they are omitted. Calls follow the shape of the dose curve; as a rule, active = well fitted inhibition curve with a large enough effect; inconclusive = small, poorly fitted or top-dose-only effect; inactive = no such curve, though single readings can be large or run the other way. What follows is part of a selection rich in actives, with near analogues and random picks from the rest. A call without a number means that no potency is given here. Potency is read from the fitted curve at half-maximal effect."}
{"molecular_target": "Schistosoma mansoni thioredoxin glutathione reductase (TGR) (UniProt Q962Y6)", "test": "qHTS Assay for the Inhibitors of Schistosoma Mansoni Peroxiredoxins; also: nearly all actives have a fitted effect of over 60% in size", "settings": "purified TGR, DTNB reduction, TNB absorbance 405 nm; series mostly up to 114 µM", "source_text": "Schistosomiasis is a major neglected tropical disease that currently affects over 200 million. It is caused by different species of flatworms, such as Schistosoma mansoni. Over the last century, drugs to treat the disease have evolved from potassium antimonyl tartrate, artemisinin, oxamniquine, to praziquantel, with praziquantel remaining the universally-used single drug of choice over the past three decades. However, transmission rates have changed little with praziquantel, and there is evidence for the development of drug resistant parasites. Because there is currently no suitable alternative therapy available, there is an urgent need to identify new targets and drugs for schistosomiasis treatment. Thioredoxin glutathione reductase (TGR), one uniquely positioned S. mansoni enzyme, has been identified as a major component of the worms' distinct and compressed antioxidant \"firewall\". TGR is a multifunctional enzyme that catalyzes the interconversion between reduced and oxidized forms of both glutathione (GSH) and thioredoxins, thus making it an attractive new antiparasitic target. Recently, a quantitative high-throughput screen of the NIH Molecular Libraries Small Molecule Repository (MLSMR, ~71K at the time of the screen in 2007) was performed using an assay that targeted both TGR and peroxiredoxin2 (Prx2, an H2O2-reducing enzymatic component of the S. mansoni redox \"firewall\") by following the decrease of NADPH fluorescence. […] Additional mechanistic link between exogenous NO donation and parasitic injury for the oxadiazole-2-oxide class of compounds was also expanded and better defined. Although the screen addressed both TGR and Prx2, the assay required post-screen target deconvolution for further characterization of the actives. In addition, the fluorescence assay was also subject to fluorescence interference from compound library members. We have developed a 1536-well-based kinetic HTS assay to address TGR alone. The assay followed the reduction of 5, 5'-dithiobis (2-nitrobenzoic acid) (DTNB) (Ellman's reagent) by NADPH and measured the increase in absorbance at 412 nm of the reaction product, TNB. […] This assay format can be used to screen the current MLSMR collection (with >300K compounds available) to find novel TGR inhibitors. Furoxan is a good choice to serve as a positive control in the primary HTS assay.\nThree microliters of reagents (100 uM NADPH and 20 nM TGR or 100 uM NADPH as no-enzyme control) were dispensed into 1,536-well black clear-bottomed plates. Compounds (23 nL) were transferred via Kalypsys pin tool equipped with 1536-pin array (10 nL slotted pins, V&P Scientific, San Diego, CA). The plates were then be incubated for 15 min at room temperature, and 1 uL aliquot of 500 uM NADPH were added, immediately followed by a 1 uL aliquot of 15 mM DTNB to start the reaction. The plate was transferred to a ViewLux high-throughput CCD imager (Perkin-Elmer, Wellesley, MA) where kinetic measurements of the TNB absorbance were acquired using a 405 excitation filter. Throughout the screen, reagent bottles and all liquid lines were made light-tight to minimize reagent degradation. All screening operations were performed on a fully integrated robotic system (Kalypsys, San Diego, CA) containing one RX-130 and two RX-90 anthropomorphic robotic arms (Staubli, Duncan, SC). Library plates were screened starting from the lowest and proceeding to the highest concentration, and a \"double-dipping\" step of the highest concentration was required to access higher concentrations of compounds. Vehicle-only plates, with DMSO being pin-transferred to the entire column 5-48 compound area, were inserted uniformly at the beginning and the end of each library in order to monitor for and record any shifts in the background, which can be affected by reagent dispensers or loss in enzyme activity overtime. […]"}
{"smiles": "COc1cccc(N=C2SC(C(=O)Nc3cccc(Cl)c3)CC(=O)N2C)c1", "note": "(centres undefined)", "Potency": "inactive"}
{"smiles": "CC(=O)c1cccc(NC(=O)c2nc(-c3ccccc3)n(-c3cccc(C)c3)n2)c1", "Potency": "inactive"}
{"smiles": "COc1ccc(-c2[nH]c3c(c2-c2c(-n4cccc4)n(C)c(=O)n(C)c2=O)c(=O)n(C)c(=O)n3C)cc1", "Potency": "inactive"}
{"smiles": "O=C(NCC1CCCO1)/C(=C\\c1ccco1)NC(=O)c1ccccc1", "note": "(centres undefined)", "Potency": "inactive"}
{"smiles": "COc1ccc(Cn2c(C(=O)O)c(CNCCc3cccs3)c3ccc(OC)cc32)cc1", "Potency": "inactive"}
{"smiles": "O=C(Cc1ccc(-c2ccccc2)cc1)NC(c1ccccc1)c1ccccc1", "Potency": "inactive"}
{"smiles": "O=C(COC(=O)CCC(=O)c1cccs1)NCc1ccco1", "Potency": "25.1 µM (active)"}
{"smiles": "Cc1ccc(NC(=O)CCCn2c(=O)c3cccn3c3ccccc32)cc1Cl", "Potency": "inactive"}
{"smiles": "Cc1nc2ccccn2c(=O)c1NC(=O)c1cccs1", "Potency": "inactive"}
{"smiles": "COc1ccc(C=C(C#N)C#N)c(CSc2ccccn2)c1", "Potency": "1 µM (active)"}
{"smiles": "COc1cc(Nc2nc(-c3ccc(OC)c(OC)c3)nc3ccccc23)cc(OC)c1", "Potency": "inactive"}
{"smiles": "Cc1ccc(-c2csc3nnc(SCC(=O)NCc4ccco4)n23)cc1", "Potency": "inactive"}
{"smiles": "COc1ccc(Cn2c(C(=O)O)c(CNCc3cccc(OC)c3)c3ccc(C)cc32)cc1", "Potency": "inactive"}
{"smiles": "Oc1ccc2ccccc2c1N=Nc1nccs1", "Potency": "17.8 µM (active)"}
{"smiles": "COc1ccc(C(=O)Nc2ccc(-n3nncc3-c3ccccc3)cc2)cc1OC", "Potency": "inactive"}
{"smiles": "Cc1csc2nc(COC(=O)c3ccc(NC(=O)COc4ccccc4F)cc3)cc(=O)n12", "Potency": "inactive"}
{"smiles": "COc1ccc(CCN=C2SCC(=O)N2Cc2ccccc2)cc1OC", "Potency": "inactive"}
{"smiles": "Clc1ccccc1CSc1nnc(-c2ccco2)c(-c2ccco2)n1", "Potency": "7.94 µM (active)"}
{"smiles": "COc1ccc(Cn2ccn(Cc3cccc(OC)c3)c(=O)c2=O)cc1", "Potency": "inactive"}
{"smiles": "CCc1ccc(NC(=O)NC(C)c2ccc3c(c2)OCO3)cc1", "note": "(centres undefined)", "Potency": "inactive"}
{"smiles": "Cc1ccc(C(=O)N/C(=C\\c2ccco2)C(=O)NC2CCS(=O)(=O)C2)cc1", "note": "(centres undefined)", "Potency": "31.6 µM (active)"}
{"smiles": "C=Cc1ccc(Cn2c(C(=O)O)c(CNC3CCCC3)c3ccc(C)cc32)cc1", "Potency": "inactive"}
{"smiles": "CC(C)c1ccc(C2CC(=O)N3CN(C4CCCCC4)CSC3=C2C#N)cc1", "note": "(centres undefined)", "Potency": "6.31 µM (active)"}
{"smiles": "COc1cc(C)cc(CN2CCC(Cc3ccccc3)CC2)c1O", "Potency": "inactive"}
{"smiles": "O=C(N/N=C/c1ccco1)c1csc2c1CCCC2", "Potency": "44.7 µM (active)"}
{"smiles": "CCOC(=O)c1ccc(NC(=O)C2CCN(S(=O)(=O)c3ccc4c(c3)CCCC(=O)N4)CC2)cc1", "Potency": "inactive"}
{"smiles": "NS(=O)(=O)c1ccc2nc(NC(=O)COc3ccccc3)sc2c1", "Potency": "inactive"}
{"smiles": "CC(=O)c1ccc(NC(=O)CSc2c(C(C)C)cnc3c2c(=O)n(C)c(=O)n3C)cc1", "Potency": "inactive"}
{"smiles": "Cc1cccc(C)c1NC(=O)CS(=O)CC(=O)N1CCN(c2ccccc2)CC1", "note": "(centres undefined)", "Potency": "inactive"}
